Rows were chosen to be rich in hits. Some 2.8% of all compounds tested hit in one or more screens of this group.
PAX8 reporter – lowers PAX8-driven luciferase in RMG-I cells; RMG-I TPO-luciferase reporter, SteadyGlo, 24 h; inhibition, % at 12.6 µM; 360,000 compounds, 1.2% hits;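 active = mean replicate inhibition at least 60% with every replicate also reaching 60%; inconclusive = only one of the two criteria is met; inactive = mean below 60% and not all replicates reaching 60%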;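 note: luciferase light reporting Pax8 driven TPO promoter activity; plate controls were median of neutral control wells for no effect and mitoxantrone controls for full effect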
TROY signal inh – inhibitors of TROY-dependent NF-kB signaling. Q293 LMP1-TROYcd NF-kB luciferase reporter, 4 h. inhibition, % at 10 µM. 360,000 compounds, 0.98% hits. AID 1347056;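 active = compounds whose plate-normalised and pattern-corrected inhibition of the luciferase reporter signal at the single screening dose is 50% or more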
EWS-Fli inh – blocks EWS/Fli oncoprotein-driven transcription | A673 NR0B1-luciferase reporter, viability-normalised | inhibition, % at 12.6 µM | 350,000 compounds, 0.67% hits;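 active = mean inhibition of at least 50% after viability correction, with every replicate also passing that limit; inconclusive = mean reaches 50% but only one of two replicates passes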;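 note: firefly luciferase signal divided by Alamar Blue viability fluorescence both relative to DMSO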
LGR2 inh – blocks bursicon-induced cAMP signaling via Drosophila LGR2. inhibition, % at 9.99 µM. 380,000 compounds, 0.35% hits. HEK293 LGR2, CRE-luciferase, bursicon-stimulated, 4 h;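 active = drop in luminescence signal, shown as inhibition above about 50% in the replicate tests, limit read from the data, passing the limit was not always enough; inconclusive = probably only some replicates passing the limit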;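 note: agonist challenge used bursicon conditioned medium at about half maximal strength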
TWEAK Fn14 block – TWEAK-Fn14 signaling inhibition; TWEAK-stimulated Fn14 reporter cells, luciferase luminescence, 8 h; inhibition, % at 10 µM; 360,000 compounds, 2% hits; AID 1159606; in the data active = inhibition above about 50%
* marks the source's active call; other numbers are inactive results; ? = inconclusive; . = no result given.

SMILES | PAX8 reporter | TROY signal inh | EWS-Fli inh | LGR2 inh | TWEAK Fn14 block
CCOc1ccc(N(C(C)C(=O)NC2CCCCCC2)S(C)(=O)=O)cc1 (stereo unspecified) | . | -20.4 | . | . | 90.5*
C[C@H](CO)N1C[C@H](C)[C@@H](CN(C)Cc2ccc(Cl)c(Cl)c2)Oc2c(NC(=O)Nc3cccc4ccccc34)cccc2C1=O | 16.0 | . | -3.2 | 29.6 | .
CCc1ccc(NC(=O)c2ccc(F)c(S(=O)(=O)NCC3COc4ccccc4O3)c2)cc1 (stereo unspecified) | 33.7 | 43.5 | . | 8.4 | 61.5*
C/C=C/c1ccc2c(c1)O[C@H](CN(C)C(=O)c1cccc(F)c1)[C@@H](C)CN([C@@H](C)CO)S2(=O)=O | . | . | -6.0 | 16.8 | .
COc1ccc2sc(-c3ccc(S(C)(=O)=O)cc3)c(C#CCO)c2c1 | -12.7 | 46.3 | -23.2 | 56.6* | 77.2*
C[C@@H]1CCCCO[C@@H](CN(C)Cc2ccncc2)[C@@H](C)CN([C@@H](C)CO)C(=O)c2cc(NC(=O)c3ccccc3)ccc2O1 | -1.5 | . | -0.7 | -10.5 | .
O=C1[C@@H]2Cc3c([nH]c4ccccc34)C(c3cccc(Br)c3)N2C(=O)CN1C1CCN(Cc2ccccc2)CC1 (stereo partly specified) | 90.6* | 14.4 | 20.2 | -1.3 | 24.0
CCCc1nc(SCC(=O)N2CCC(Cc3ccccc3)CC2)c2c(=O)n(C)c(=O)n(C)c2n1 | -1.1 | 83.2* | 3.8 | 16.6* | 60.7*
Cn1c(N2CCN(c3ccccn3)CC2)nc2c1c(=O)n(Cc1ccc(Cl)cc1)c(=O)n2C | . | 53.9* | . | . | 52.3*
C[C@@H]1CN([C@@H](C)CO)C(=O)c2cc(/C=C/c3ccccc3)cnc2O[C@@H]1CN(C)C(=O)c1ccc2c(c1)OCO2 | 14.2 | . | -6.5 | -6.9 | .
CO[C@@H]1CN(C)C(=O)c2cc(NC(=O)C3CC3)ccc2OC[C@H](C)N(C(=O)CN2CCOCC2)C[C@H]1C | -9.3 | . | 5.4 | -10.7 | .
CC(=O)N(C)c1ccc(OCC(O)Cn2c3ccc(Cl)cc3c3cc(Cl)ccc32)cc1 (stereo unspecified) | 47.7 | 62.9* | . | . | 47.6
Nc1ccccc1C#CC(=O)c1ccccc1 | 10.5 | 49.8 | 66.5* | 28.1 | 94.7*
CCCC1CCC(C(=O)n2nc(N)c3cc4ccc(OC)cc4nc32)CC1 (stereo unspecified) | -5.9 | 18.4 | 0.3 | 11.7 | 30.2
Cc1cnc(NC(=O)C2CC(=O)N(c3cccc(Cl)c3)C2)s1 (stereo unspecified) | 49.7 | 15.4 | . | 79.1* | 43.2
Cc1csc(NC(=O)c2ccccc2)n1 | -63.6 | -51.6 | -71.3 | -23.2 | 1.8
N#CC1=C(N)NC(=S)C(C(N)=O)C1c1ccccc1F (stereo unspecified) | 3.4 | -2.5 | 6.0 | -19.7 | 18.4
Cc1noc(C)c1S(=O)(=O)Nc1ccc2c(c1)C(=O)N([C@@H](C)CO)C[C@@H](C)[C@@H](CN(C)Cc1ccc(C(=O)O)cc1)OCCCC[C@@H](C)O2 | -5.7 | . | -13.0 | -6.0 | .
CCOC(=O)/C(C#N)=C/C=C1/C=CC=CN1C | -57.4 | -21.8 | -36.7 | . | -17.4
Cc1cc(C)nc(NC(=O)c2ccc(C)c([N+](=O)[O-])c2)n1 | . | -8.1 | . | -0.1 | -13.6
COc1ccc(CCNc2ncnc3sc(C)cc23)cc1OC | 40.5 | 32.2 | 9.9 | 2.9 | 75.8*
CCc1cccc(N=c2c([N+](=O)[O-])nn(-c3ccc4c(c3)OCCO4)n2O)c1 | 100.9* | 55.4* | -11.0 | -52.4 | 31.3
COc1ccc(NC(=O)C#Cc2ccccc2)cc1OC | 28.4 | -3.1 | 2.7 | 1.3 | 94.9*
O=c1c2sc(-c3ccccc3)cc2nc2n1CCC2 | 27.2 | 22.1 | . | . | 74.0*
C[C@@H]1CCCCO[C@H](CN(C)Cc2ccncc2)[C@@H](C)CN([C@@H](C)CO)C(=O)c2cc(NC(=O)NC3CCCCC3)ccc2O1 | -12.0 | . | -0.6 | 7.3 | .
SMILES | PAX8 reporter | TROY signal inh | EWS-Fli inh | LGR2 inh | TWEAK Fn14 block
CCOC(=O)[C@]12CCCC=C1N(Cc1ccccc1)C(=O)[C@H](CC(=O)N1CCN(C(=O)c3ccco3)CC1)C2 | 70.6* | . | -8.2 | 21.3 | .
Cc1cc2nc(-c3ccc[nH]c3=O)[nH]c2cc1C | 57.2 | 25.9 | 62.1* | 77.5* | 83.2*
O=C1C=C(c2ccccc2)C[C@H](c2cccs2)[C@H]1n1nnc([N+](=O)[O-])n1 | 76.0* | 22.9 | . | 21.1 | 32.7
O=C(Nc1ccc2c(c1)OCCO2)C1CCCN1C(=O)Nc1ccccc1 (stereo unspecified) | 13.5 | 4.0 | 1.4 | 5.8 | -21.8
O=C(Nc1ccc2c(c1)OCCO2)Nc1ccc2c(c1)OCO2 | -28.0 | -13.4 | 10.6 | 2.3 | 50.6*
O=C(O)c1ccc(Sc2nnnn2-c2ccccc2)c([N+](=O)[O-])c1 | 3.7 | -4.2 | . | -7.8 | 9.5
CC(=O)NCCc1ccc(C(=O)COC(=O)c2ccco2)cc1 | -39.0 | 9.2 | -22.1 | 39.2 | 56.3*
Cc1cccc(N(Cc2ccccc2)C(=O)CCl)c1 | 122.7* | -10.8 | 52.2* | 23.7 | 40.6
O=c1cc(-c2cccc(F)c2)oc2ccccc12 | -47.9 | 31.6 | -43.3 | -36.9 | -29.0
Cc1c(N2C(=O)/C(=C\c3ccccc3O)SC2=S)c(=O)n(-c2ccccc2)n1C | -4.1 | -3.5 | -4.1 | 4.2 | 21.4
O=C(O)C[C@H]1C[C@H]2c3cc(NC(=O)Nc4ccccc4)ccc3O[C@H]2[C@H](CO)O1 | -10.0 | . | -0.4 | -5.7 | .
CN1/C(=C\C=C(C#N)C#N)C(C)(C)c2ccccc21 | 12.5 | -19.1 | -1.6 | -2.8 | -12.4
CCOc1ccc(Br)cc1S(=O)(=O)Nc1cccc(S(=O)(=O)N(C)c2ccccc2)c1 | -5.4 | 77.2* | 5.5 | 18.6 | 45.2
COc1ccc(/C=N/Nc2ncnc3sc(C)c(C)c23)cc1 | 1.5 | 10.0 | . | -10.3 | 5.4
COc1ccc2nc(SCC(=O)Nc3ccc4c(c3)OCCO4)[nH]c2c1 | . | 69.3* | . | -8.5 | 89.1*
CN(C)c1ccc(C(=S)NCc2ccco2)cc1 | . | -27.0 | . | . | 62.7*
C[C@H]1CCCCO[C@@H](CN(C)Cc2ccncc2)[C@@H](C)CN([C@@H](C)CO)C(=O)c2cc(NC(=O)c3ccccc3)ccc2O1 | -1.6 | . | 0.6 | 9.4 | .
COC(=O)c1cc(OC)c(OC)cc1NCC(=O)Nc1ccc(C)cc1 | 33.7 | 21.8 | -1.4 | 50.5* | -0.6
COc1ccc(NC(=O)c2ccc3c(c2)NC(=O)CS3)cc1 | -79.4 | -27.3 | -80.8 | 13.7 | -2.2
C[C@@H]1CN([C@@H](C)CO)S(=O)(=O)c2ccc(C#CC(C)(C)O)cc2O[C@@H]1CN(C)Cc1ccccc1 | . | . | 2.8 | 10.3 | .
COCCn1c(-c2ccc(SC)cc2)nc2c1c(=O)[nH]c(=O)n2CC(C)C | 21.8 | -27.5 | -26.0 | -9.7 | -5.7
C/C(=N\NC(=O)COc1ccccc1-c1ccccc1)c1cccnc1 | 14.4 | 29.7 | 0.3 | -0.8 | 7.5
CCOCCCNC(=O)Cn1cnc2c(cnn2-c2ccc(C)c(C)c2)c1=O | -2.7 | -1.9 | -7.2 | -6.2 | 108.0*
C[C@@H]1CCCCO[C@@H](CN(C)C(=O)Nc2ccc(C(F)(F)F)cc2)[C@H](C)CN([C@@H](C)CO)C(=O)c2cc(NC(=O)Nc3ccc(C(F)(F)F)cc3)ccc2O1 | 77.4* | . | -13.9 | 5.3 | .
CNC[C@H]1Oc2ccc(NS(=O)(=O)c3ccc(F)cc3)cc2C(=O)N([C@H](C)CO)C[C@@H]1C | -11.9 | . | 5.0 | 11.6 | .

Screens from PubChem.
